From PubChem BioAssay AID1117319 (Southern Research Institute, 2015)
Hit rate of the full screen: of about 260,000 compounds, about 1,500 (0.58%) were called active. Another 5% or so got no clear call; they are omitted.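 How the source made its calls: active means inhibition above a set limit at one or more doses, reproduced on every date tested; inconclusive means results disagree between test dates, or hit never tested in dose response; inactive means the rest.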 These entries were drawn from the full list. Measured potencies and affinities stand elsewhere.

molecular target: Virion infectivity factor (Human immunodeficiency virus type 1 group M subtype B (isolate BH10)) + Virion infectivity factor (Human immunodeficiency virus type 1 group M subtype B (isolate BRU/LAI)) + Virion infectivity factor (Human immunodeficiency virus type 1 group M subtype B (isolate PCV12)) + Virion infectivity factor (Human immunodeficiency virus type 1 group M subtype B (isolate HXB2)) + DNA dC->dU-editing enzyme APOBEC-3G (Homo sapiens) (UniProt P69720+P69721+P69722+P69723+Q9HC16); assay: HIV-1 Vif–A3G interaction blockers – biochemical, TR-FRET, GST-Vif 1-94, biotin-A3G peptide, dose response retest, primary screen (AID 1117319); conditions: TR-FRET GST-Vif / biotin-A3G peptide binding; hits give high values;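 further: Vif residues 1-94 fused to GST binding biotinylated APOBEC3G peptide 110-148; 0% = full assay without inhibitor and 100% = GST in place of GST-Vif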

inhibition, inactive:
COc1ccc(C(=O)COC(=O)c2cccc(-n3cnnn3)c2)c(OC)c1 3.56%
COC(=O)c1cccc(-n2cnnn2)c1 22.2%
CCOC(=O)c1cc(-c2ccc(OC)cc2F)nc2c1c(C)nn2CCC#N 15.4%
CC1=C(C(=O)OCc2ccccc2)C(c2cccs2)N2C(=O)CCSC2=N1 (stereo unspecified) -5.63%
CCOC(=O)CCn1cnc2ccc([N+](=O)[O-])cc2c1=O 10.2%
Cc1ccc(-c2ccc(=O)n(CCC(=O)N3CCN(c4cccc(C)c4)C(C)C3)n2)cc1 (stereo unspecified) 1.97%
CCOC(CNC(=O)c1cccc([N+](=O)[O-])c1)OCC 8.25%
O=C1CC(Sc2ncccc2C(=O)O)C(=O)N1 (stereo unspecified) 5.46%
Cc1cccc2c1NC(=O)C2(O)N1CCCC(C)C1 (stereo unspecified) 7.4%
C/C(=N\Oc1cccc(F)n1)c1ccc(Cl)cc1Cl -2.41%
CC(C)c1ccc(S(=O)(=O)N2CCN(CC(=O)c3ccc(O)c(O)c3)CC2)cc1 24.8%
O=C(CN1CCN(S(=O)(=O)c2ccc(Br)cc2)CC1)c1ccc(O)c(O)c1 23.1%
CC12CCCC(=O)C1CCC(=Cc1ccco1)C2=O (stereo unspecified) 2.03%
CC1C/C(=C/c2ccccn2)C(=O)/C(=C/c2ccccn2)C1 (stereo unspecified) 19.4%
COc1cc(/C=C2\CC(C(C)(C)C)C/C(=C\c3cc(OC)c(OC)c(OC)c3)C2=O)cc(OC)c1OC (stereo unspecified) 2.75%
CC1C/C(=C/c2ccncc2)C(=O)/C(=C/c2ccncc2)C1 (stereo unspecified) 25.8%
CCC1C/C(=C\c2cccnc2)C(=O)/C(=C/c2cccnc2)C1 (stereo unspecified) 9.28%
CC(C)(C)C1C/C(=C/c2ccccn2)C(=O)/C(=C/c2ccccn2)C1 (stereo unspecified) 2.61%
CCC(NC(=O)NNC(N)=S)(C(F)(F)F)C(F)(F)F 2.24%
CCOc1ccccc1N1CCN(C(=O)c2ccc(-c3ccc(OC(C)=O)cc3)cc2)CC1 -6.48%
Cc1cc(C)c(C(=O)CSc2nnc(C)s2)c(C)c1 -3.21%
CCOC(=O)C1C(=O)CC(C)(O)C(C(=O)OCC)C1c1cccc(OC(F)(F)C(F)F)c1 (stereo unspecified) 1.49%
Cc1cccc(OCc2nc(C#N)c(NCc3ccc4c(c3)OCO4)o2)c1 2.3%
C[C@H](NC(=O)c1ccco1)C(=O)OCC(=O)N1CC(=O)Nc2ccccc21 1.38%
COc1ccccc1NC(=O)CN(c1ccccc1F)S(C)(=O)=O 2.7%
Cc1ccc(S(=O)(=O)Nc2cccc(C(=O)N3CCN(c4ccccc4O)CC3)c2)cc1F -3.67%
